# Experimental data: PubChem BioAssay (NCATS)
# Results filed as inconclusive are left out. A number with no mark means an inactive call. Active and inactive are the calls of the source. The call rests on the fitted dose curve; in most records, active means well fitted cell-killing curve with a large enough effect; inconclusive means small, poorly fitted or top-dose-only effect; inactive means flat fitted curve, though single readings scatter.
# Assay: Cellular viability qHTS for adrenocortical cancer (ACC) cell line NCI-H295R (AID 1963990); further: nearly all actives have a fitted effect of over 60% in size;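 on activity change, negative = viability loss: 0% = DMSO only wells and -100% = full killing with cytotoxic reference compound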
# Conditions: CellTiter-Glo ATP luminescence, 48 h; series mostly up to 46.1 µM; activity change, negative = viability loss: at the top concentration
# How it was run: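 IC50 and maximal efficacy derive from four-parameter logistic modelling of titration curves, with reads scaled between DMSO-only wells (0%) and doxorubicin hydrochloride (100% inhibition). Compounds spanned up to 46 uM over 48 h.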
Structure (SMILES),"activity change, negative = viability loss",Potency
O=c1n(CCCN2CCN(c3cccc(Cl)c3)CC2)nc2ccccn12,0.454%,
CNC(=O)c1cc(COc2nnc(Nc3ccc(Cl)cc3)c3ccoc23)ccn1,,12.6 µM (active)
COc1ccc(Nc2nccc(NCCO)n2)cc1,-14%,
Cc1cncc2cccc(S(=O)(=O)N3CCCN(C(=O)CN)C[C@@H]3C)c12,-23.1%,
Clc1cccc(-n2nnnc2NCc2ccccc2Oc2ccccn2)c1Cl,-6.51%,
CC[C@H](CO)Nc1nc(NCc2ccccc2)c2ncn(C(C)C)c2n1,,31.6 µM (active)
CCCCC(=O)O[C@]1(C(=O)CO)[C@@H](C)C[C@H]2[C@@H]3CCC4=CC(=O)C=C[C@]4(C)[C@@]3(F)[C@@H](O)C[C@@]21C,,inactive
CC(=O)OCC(=O)[C@@]1(O)[C@H](C)C[C@H]2[C@@H]3C=C(C)C4=Cc5c(cnn5-c5ccccc5)C[C@]4(C)[C@@H]3[C@@H](O)C[C@@]21C,,25.1 µM (active)
COc1ccc2nc(S(=O)Cc3ncc(C)c(OC)c3C)[nH]c2c1 (centres undefined),,inactive
CS(=O)(=O)c1ccc(C(=O)Nc2ccc(Cl)c(-c3ccccn3)c2)c(Cl)c1,-20.9%,
CC1(C)O[C@@H]2C[C@H]3[C@@H]4CCC5=CC(=O)C=C[C@]5(C)[C@@H]4[C@@H](O)C[C@]3(C)[C@]2(C(=O)CO)O1,-17.3%,
Nc1ccc(S(=O)(=O)Nc2ccnn2-c2ccccc2)cc1,1.62% [at 20 µM],
Clc1ccc2c(N3CCN(CCCN4CCN(c5ccnc6cc(Cl)ccc56)CC4)CC3)ccnc2c1,-21.4%,
CC(C)c1ccc(Cn2ccc3c4c(N)nc(NC5CC5)nc4ccc32)cc1,,1.12 µM (active)
